Among all 290,000 compounds or so, about 3,000 (1%) were called active. Only a selection was taken, and actives are over-represented in it overall. Unmarked numbers belong to inactive results. Rule as the data show it: active = inhibition mostly above about 36% (no sharp cut-off); inactive = mostly below about 34%.
Assay: inhibition of NOD1-driven NF-kB reporter – cell-based, luminescence, uHTS, primary screen (AID 1578);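 also: HEK-293T reporter cells stimulated with the NOD1 agonist gamma-tri-DAP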
Conditions: NOD1-driven NF-kB luciferase reporter cells, at 4 µM, hits give high values

SMILES	inhibition
N=c1sccn1CC(=O)Nc1cccc(Oc2ccccc2)c1	16.7%
Cc1nc(NC(=O)c2ccccc2)sc1C	-84.9%
O=C(Nc1ccccc1)Nc1nc(-c2ccccc2)cs1	-13.8%
CCOc1ccc(/C=C/C(O)=C2/C(=O)NC3(C)CC2c2ccccc2O3)cc1OC (stereo not drawn)	46.7%
S=c1[nH]c(-c2ccccc2)cn1-c1ccccc1	-7.1%
ON=C1c2cc(OCCN3CCCCC3)ccc2-c2ccc(OCCN3CCCCC3)cc21	0.3%
CCOC(=O)CN1C(=O)S/C(=C/c2ccco2)C1=O	-37.3%
Cc1cc(C)nc(NS(=O)(=O)c2ccc(NC(=O)c3ccccc3[N+](=O)[O-])cc2)n1	-22.1%
NC(=O)c1c(NC(=O)c2ccccc2Cl)sc2c1CCC2	-50%
C=C(C)Cn1c(NCCC)nc2c1c(=O)n(C)c(=O)n2C	-26.6%
COc1ccc(-c2cc(C(=O)N/N=C(\C)c3ccco3)c3ccccc3n2)c(OC)c1	-42.5%
O=c1[nH]cnc2c1sc1nc3c(c(-c4ccc(Cl)cc4)c12)CCC3	78.1% (active)
CC(CC(=O)NCCc1ccc(F)cc1)c1ccccc1 (stereo not drawn)	-24.3%
Brc1ccc(CNCC2CCCO2)cc1 (stereo not drawn)	64.4% (active)
Cc1ccc(Sc2ccc(NC(=O)CCl)cc2)cc1C	21.2%
CCOC(=O)CSc1cccc2cccnc12	85.4% (active)
Cc1c(C(=O)NN2CCOCC2)oc2c1ccc1ccccc12	-35.1%

SMILES	inhibition
O=C(C1CCN(Cc2cn[nH]c2-c2ccc(F)cc2F)CC1)N1CCOCC1	-5.7%
N#C/C(=C\N1CCN(Cc2ccc3c(c2)OCO3)CC1)c1nc2ccccc2s1	24.5%
COc1ccccc1P(=O)(Cc1ccccc1[N+](=O)[O-])c1ccccc1 (stereo not drawn)	-7.4%
Nc1[nH]c(N=NC(=O)c2ccccc2)c2ccccc12	-58.4%
Cc1onc(-c2ccccc2Cl)c1C(=O)N/N=C(\N)COc1ccc(Cl)cc1	8.6%
Cc1ccc(Nc2nc(CSc3nnc(-c4cccnc4)n3-c3ccccc3F)cs2)cc1	18.9%
CCOc1cc(/C=N/O)ccc1OCc1ccc([N+](=O)[O-])cc1	-20.2%
Cc1ccc(O)c(Nc2ncnc3ccc([N+](=O)[O-])cc23)c1	28.1%
N#C/C(=N\Nc1ccc(Cl)cc1)C(=O)c1ccsc1	75.6% (active)
CC(NC(=O)c1cnc2ccccc2n1)c1ccccc1 (stereo not drawn)	78.3% (active)
Cc1ccc(S(=O)(=O)NCCNC(=O)c2ccccc2)cc1	-16.6%
CCOc1ccc(-c2ccc(SCC)nn2)cc1	-47.8%
CNc1ccc(/C=C2\CSc3ccccc3C2=O)cc1[N+](=O)[O-]	73.4% (active)
Fc1ccc(-n2nnc(-c3nccs3)n2)cc1	-26%
CCCn1c(=O)c(C(=O)Nc2cnccn2)c(O)c2ccccc21	-22.7%
COc1ccccc1S(=O)(=O)N1CCC(C(=O)O)(c2ccccc2)CC1	14.5%
